Assay [1] is described as follows: qHTS Assay for Identifying Gametocytocidal Compounds (AID 743244). Also: potency is read from the fitted curve at half-maximal effect.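 As to max response: % is scaled to controls: 0 for no effect and ±100 for the full control effect; actives lower the fluorescent signal which means gametocytes are killed.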 To be noted: P. falciparum 3D7 stage III-V gametocytes, alamarBlue, 72 h; max response: active compounds read low. The essentials:
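In this qHTS viability screen, late-stage 3D7 gametocytes are incubated with compound for 72 h, then with alamarBlue for 24 h; reduced resorufin fluorescence marks killing.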

Assay [2] has as its target T1, Hexokinase-4 (Homo sapiens) + Glucokinase regulatory protein (Homo sapiens) (UniProt P35557+Q14397). Briefly: qHTS assay for inhibitors of recombinant human GCK-GKRP interaction: Diaphorase-coupled assay (AID 743205). To be noted: G6PDH/diaphorase resorufin fluorescence; series mostly up to 57.5 µM. The essentials:
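Resorufin fluorescence (525/590 nm), read each minute over 30 min, reports GCK activity coupled via G6PDH and diaphorase. Reaction: 10 nM GST-GCK, 10 nM FLAG-GKRP, 5 mM glucose, 0.4 mM ATP, 0.15 mM NADP+, 0.1 mM resazurin.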

For assay [3], the target named is T1, Hexokinase-4 (Homo sapiens) + Glucokinase regulatory protein (Homo sapiens). Briefly: qHTS assay for inhibitors of recombinant human GCK-GKRP interaction: ADP-Glo assay (AID 743206).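 Also: plate controls were DMSO plus enzyme for no effect and no enzyme for full effect.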 Conditions: ADP-Glo luminescence, 60 min, 0% = vehicle-only wells with enzyme present; series mostly up to 76.9 µM. An outline of the steps:
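Pin-transferred compounds meet a 15 nM GST-GCK/15 nM FLAG-GKRP/2 uM S6P mix (dispense concentrations). ATP is then added to 0.4 mM final with 5 mM glucose, and the reaction runs 60 min at room temperature. ADP is quantified luminescently.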
Background: In qHTS, concentration-response curves come from the screen itself.

Assay [4] shares this target. Briefly: qHTS assay for inhibitors of recombinant human GCK-GKRP interaction: HTRF assay (AID 743207).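 Also: 0% = DMSO with GCK present and -100% = DMSO wells lacking GCK.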 To be noted: recombinant GCK-GKRP HTRF binding, 60 min, with sorbitol-6-phosphate; series mostly up to 57.5 µM. The essentials: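 HTRF read-out (ex 320 nm; 615/665 nm emission) after 60 min RT equilibration of 5 nM GST-GCK, 5 nM FLAG-GKRP, 2 uM S6P, compound and anti-FLAG/anti-GST detection antibodies; signal normalized between DMSO wells with and without GCK.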

Values joined by “and” are separate entries in the source; they are usually repeats but may differ in a detail not shown here. Equal values may be shown once. Unmarked numbers belong to inactive results. Results filed as inconclusive are left out. Active and inactive are the calls of the source. Calls follow the shape of the dose curve; as a rule, active = well fitted curve in the direction sought with a large enough effect; inconclusive = small, poorly fitted or top-dose-only effect, or another doubt; inactive = no such curve, though single readings can be large or run the other way.

T1 sequence (P35557 whole entry, looked up): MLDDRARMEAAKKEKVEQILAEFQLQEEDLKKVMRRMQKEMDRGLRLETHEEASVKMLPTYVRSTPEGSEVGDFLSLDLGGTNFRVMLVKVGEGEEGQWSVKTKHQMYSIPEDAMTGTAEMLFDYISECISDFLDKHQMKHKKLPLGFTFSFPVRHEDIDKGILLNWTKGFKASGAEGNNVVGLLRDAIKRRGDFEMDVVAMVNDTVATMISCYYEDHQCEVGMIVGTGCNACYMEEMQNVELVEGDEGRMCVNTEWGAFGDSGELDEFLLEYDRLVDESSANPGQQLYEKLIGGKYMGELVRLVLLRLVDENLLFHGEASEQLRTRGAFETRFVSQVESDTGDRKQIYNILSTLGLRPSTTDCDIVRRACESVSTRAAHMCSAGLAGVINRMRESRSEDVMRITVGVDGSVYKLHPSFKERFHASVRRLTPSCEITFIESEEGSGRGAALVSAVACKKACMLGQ
T1 sequence (Q14397 whole entry, looked up): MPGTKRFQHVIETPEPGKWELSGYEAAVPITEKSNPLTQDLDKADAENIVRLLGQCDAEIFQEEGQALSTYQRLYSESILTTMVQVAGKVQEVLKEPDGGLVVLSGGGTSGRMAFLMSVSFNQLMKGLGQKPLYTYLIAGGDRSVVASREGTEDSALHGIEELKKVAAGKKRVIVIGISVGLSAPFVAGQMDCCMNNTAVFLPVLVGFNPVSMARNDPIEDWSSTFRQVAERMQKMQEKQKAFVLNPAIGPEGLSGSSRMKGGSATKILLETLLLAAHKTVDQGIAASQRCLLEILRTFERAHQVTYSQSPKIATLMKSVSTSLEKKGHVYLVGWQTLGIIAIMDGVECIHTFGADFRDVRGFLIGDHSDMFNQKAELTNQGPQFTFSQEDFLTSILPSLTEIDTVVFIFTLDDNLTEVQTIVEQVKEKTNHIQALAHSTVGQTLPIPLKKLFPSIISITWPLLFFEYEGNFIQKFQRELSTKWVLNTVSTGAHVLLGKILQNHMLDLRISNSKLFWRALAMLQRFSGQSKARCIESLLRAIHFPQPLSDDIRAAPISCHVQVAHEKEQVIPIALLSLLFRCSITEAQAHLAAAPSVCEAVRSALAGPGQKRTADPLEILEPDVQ

Take `COc1ccc(-c2c(-c3ccc(O)cc3O)n[nH]c2C)cc1`: in assay [1], the max response was 3.95%.

`Cc1cccc(-c2[nH]c(C(C)(C)C)nc2-c2ccc3nccnc3c2)n1`: the outcome in assay [2], in assay [3] and in assay [4] was inactive. In assay [1], the Potency was 0.662 µM (active).

Consider `C[C@]12CC[C@H](O)CC1=CC[C@@H]1[C@H]2CC[C@]2(C)C(c3cccnc3)=CC[C@H]12`, for which the max response in assay [1] was -8.9%.

For `CCC(C)N(C)C(=O)c1cc2ccccc2c(-c2ccccc2Cl)n1` (configuration not stated), the outcome in assay [2], in assay [3] and in assay [4] was inactive. For the same molecule, in assay [1], the max response is 24.9%.

Turning to `Nc1ccc(S(=O)(=O)Nc2ccnn2-c2ccccc2)cc1`, the result in assay [2], in assay [3] and in assay [4] was inactive. Besides, the max response in assay [1] is 9.56% and 18.4%.

On to `O=C(O)COCCN1CCN(C(c2ccccc2)c2ccc(Cl)cc2)CC1` (configuration not stated), for which the outcome in assay [2], in assay [3] and in assay [4] was inactive. The max response in assay [1] is -12% and 28.9%.

On to `N=c1nc(N2CCCCC2)cc(N)n1O`, for which the result in assay [2], in assay [3] and in assay [4] was inactive. In addition, the max response in assay [1] is 1.66% and 5.64%.

Values taken from PubChem BioAssay (NCATS).
